Test results from PubChem BioAssay (NCI).
This is part of a sample that, as a whole, favours compounds with a hit. Of some 83,000 tested, about 20% had one in any assay.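 Testing used 96-well plates and a 48-hour single-concentration exposure. Example: -40 means 40% of the starting cells died.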 The source made the active and inactive calls. How the source made its calls: active means growth percent below 10; inactive means the rest.

Test system: MDA-MB-468 breast
Assay: NCI-60 one-dose screen, 48 h (100 = growth as untreated, 0 = no growth, -100 = all killed)
Conditions: 10 µM unless noted

SMILES	growth
CCc1ccc(-c2ccc(COc3ccc(CC4SC(=O)NC4=O)cc3)cc2)cc1 (stereo not given)	35.3% (inactive)
CC/C=C\C[C@@H]1C/C=C2/C(=O)C=C[C@H]2C/C=C\CCCC(=O)O1	-63.3% (active)
O=C1c2c(c3c4cc(O)ccc4oc3c3[nH]c4ccccc4c23)C(=O)N1O	-48.7% (active)
Cc1ccccc1-n1nnc(C(=O)Nc2nc(-c3ccccc3)c(-c3ccccc3)s2)c1C	61.9% [50 µM] (inactive)
CCCCNNC(=O)c1ccc(Br)cc1	60.1% (inactive)
COc1ccc(N2CCN(S(=O)(=O)c3oc(-c4ccccc4)nc3C#N)CC2)cc1	79.6% (inactive)
Cc1cc(Nc2nc(N[C@@H](C)c3ncc(F)cn3)ncc2Cl)n[nH]1	100% (inactive)
CCn1c(=O)c2c(=O)c3c4c(oc3oc2c2ccccc21)C(=O)c1ccccc1C4=O	-29.6% (active)
CCOC(=O)C/C(=N\Nc1cc(=O)[nH]c2ccc(C)cc12)C(=O)OCC	91.1% (inactive)
CCCCCCCCCCCC(c1ccccc1)[N+](C)(C)C (stereo not given)	-45.6% (active)
Cc1ccc(-c2nc(C#N)c(S(=O)(=O)NCCO)o2)cc1	37.1% (inactive)
CCOC(=O)c1ccc(NC(=O)CSC(N)=O)cc1	108% (inactive)
Clc1ccc(Nc2nc(Nc3ccccc3)nc(Nc3ccc(-c4cc(-c5ccc(Cl)cc5)on4)cc3)n2)cc1	93.4% (inactive)
Cc1ccc(S(=O)(=O)N2CCCN(c3nc(-c4ccccc4)nc4nc(-c5ccccc5)oc34)CC2)cc1	109% (inactive)
C[C@H](NC(=O)[C@@H]1CSSC[C@@H](NC(=O)Cc2nc3ccccc3cc2O)C(=O)NCC(=O)N1C)c1ccccc1	17.5% (inactive)
COc1ccc(/C=C/c2ccc3ccccc3n2)c(OC)c1	18.3% (inactive)
Cc1n[nH]c(C)c1N=Nc1cccc2c1C(=O)c1ccccc1C2=O	96.2% (inactive)
CSc1nc(Nc2cccc(NC(=O)/C(C#N)=C/c3c(Cl)cccc3Cl)c2)c(C#N)c(-c2cccc([N+](=O)[O-])c2)n1	36.9% (inactive)
CCOC(=O)c1c(NC(=O)c2ccc(F)cc2F)sc2c1CCC(=O)C2	95.2% (inactive)
CCCCCn1sc(=O)n(Cc2ccc(CNC(=O)OCc3ccc4cccc(O)c4n3)cc2)c1=O	-48.1% (active)

SMILES	growth
Clc1ccc2c(NCCNc3nc(N4CCCC4)nc4ccccc34)ccnc2c1	-49.2% (active)
CN(CCC#N)c1ccc(/C=C2\NC(=O)NC2=O)cc1	110% (inactive)
ClC1c2ccccc2CCc2ccccc21	111% (inactive)
COc1ccc(/C=N/NC(=O)CN2CCN(c3cc4c(cc3F)c(=O)c(C(=O)O)cn4C3CC3)CC2)cc1O	101% (inactive)
COC(=O)c1nc(N)nc(C(=O)OC)c1C(=O)c1ccc(F)cc1	101% (inactive)
COc1ccc(Cl)cc1-n1nnc(-c2nc3ccccc3[nH]2)c1N	63.2% (inactive)
CC(=O)Oc1ccccc1C(=O)Nc1ncc([N+](=O)[O-])s1	36.9% (inactive)
Cc1ccc(Nc2cc(N)nc(N)n2)cc1Cl	77.8% (inactive)
C=C1/C(=C\C=C2/CCC[C@]3(C)[C@@H]([C@H](C)CCCC(C)(C)O)CC[C@@H]23)C[C@@H](OC(=O)CBr)C[C@@H]1O	72.8% (inactive)
Cc1ccc(-c2nc3nc(-c4ccc(Cl)cc4)nc(N4CCCNCC4)c3o2)cc1	-54.2% (active)
O=C(/C=C/c1cccc(F)c1)c1cccc(OCCCOc2cccc(C(=O)/C=C/c3cccc(F)c3)c2)c1	75.2% (inactive)
N#Cc1c(-c2ccccc2)cc(-c2ccccc2)n(CCCCC(=O)O)c1=O	89.1% (inactive)
O=C(NCc1ccccc1)/C(=C/c1ccccc1)NC(=O)c1ccccc1	93.9% (inactive)
CC[C@]12C=CCN3CC[C@@]4(c5cc([C@H]6CCC(=O)N6)c(OC)cc5N(C)[C@H]4[C@@](O)(C(=O)OC)[C@@H]1OC(C)=O)[C@@H]32	110% [2.5 µM] (inactive)
O=C(N/N=C/c1ccc(Cl)cc1)c1ccc(C(F)(F)F)nc1Nc1cccc(C(F)(F)F)c1	16.7% (inactive)
CCCCn1c(=O)c(-c2cc(-c3ccc(Cl)cc3)nc(-c3ccc(Cl)cc3)c2)cc2ccc(Cl)cc21	95% (inactive)
COc1ccccc1Cn1cc2c(c1-c1ccccc1)CCc1cnoc1-2	10.9% (inactive)
CN([O-])c1nc(N(C)[O-])nc(N2CCOCC2)n1.CN([O-])c1nc(N(C)[OH2+])nc(N2CCOCC2)n1.[Fe+3]	-52.3% [100 µM] (active)
CC1CCCC(CC(N)=O)CC1 (stereo not given)	97.9% (inactive)
Cc1[nH]n(-c2ccccc2)c2nc3nncc3c(-c3ccc(Cl)cc3)c12	95.1% (inactive)
